# Data: ChEMBL document CHEMBL3988442, “University of Dundee, Small-Polar-MMV Screening Library” (2021)
# Out of some 66,000 compounds screened, about 960 (1.5%) showed an effect of 50% or more. Shown is part of a subset that was picked to be rich in strong results.
# Tested on: Trypanosoma brucei
# Test: Trypanosoma brucei 72 hour study
# Assay type: functional, organism-based
# Design: scale not given: in the data most compounds retested in dose-response had high values
smiles,measurement,setting,value
Cl.O=C(NCc1ccccc1)C1=NOC2(CCNC2)C1 (stereo not given),Percent Effect,"30 µM, 30.03 µM",2.25%
CCC(CC)C(=O)N1CCc2nc(N3CCCC3)nc(C)c2CC1,Percent Effect,"30 µM, 30.03 µM",-41.54%
O=C1CC(N(C(=O)c2csc(-c3ccccc3)n2)C2CC2)C(=O)N1 (stereo not given),Percent Effect,"30 µM, 30.03 µM",9.836%
CCc1noc(CNCCn2cc(C)cn2)n1,Percent Effect,"30.3 µM, […]",-10.46%
O=C(c1nc(-c2ccc3cc[nH]c3c2)no1)N1CCCC1,Percent Effect,"30 µM, 30.03 µM",53.89%
Cc1cc(CN2CCC(c3nccn3C(C)C)CC2)ccc1F,Percent Effect,"30 µM, 30.03 µM",-24.52%
COc1ccnc(NC(=O)c2cscc2C)c1,Percent Effect,"30 µM, 30.03 µM",88.82%
COCCCNC(=O)NCc1cccn1Cc1ccccc1C,Percent Effect,"30 µM, 30.03 µM",-24.61%
O=C(O)CCn1ccc2c(nnc3c(-c4ccc(F)cc4)cnn32)c1=O,Percent Effect,"30 µM, 30.03 µM",-41.42%
CC(C)CCN1C[C@H]2C[C@H](C(=O)NCc3ccccc3)[C@@H](C1)O2.O=C(O)C(F)(F)F,Percent Effect,"30 µM, 30.03 µM",29.18%
Cc1ccoc1C(=O)N1C[C@H]2CCC[C@@]2(COCc2ccncc2)C1.O=C(O)C(F)(F)F,Percent Effect,"30 µM, 30.03 µM",58.51%
OC1(c2ccccc2F)CCN(Cc2ccccc2N2CCCC2)CC1,Percent Effect,"30.3 µM, […]",56.26%
CC(C)c1ncc(-c2cc(C3CCC3)nc(N)c2C#N)cn1,Percent Effect,"30 µM, 30.03 µM",17.32%
Cc1ccc(N2CCC3(CCN(C(=O)c4ccsc4)CC3)CC2)nn1,Percent Effect,"30 µM, 30.03 µM",20.14%
CC(C)Nc1oc(-c2ccc(S(=O)(=O)N(C)C)o2)nc1C#N,Percent Effect,"30 µM, 30.03 µM",-8.182%
CCn1cc2c(n1)CN(Cc1ccncc1)CC2COCC1CC1.O=C(O)C(F)(F)F.O=C(O)C(F)(F)F (stereo not given),Percent Effect,"30 µM, 30.03 µM",16.48%
O=C(C1CCOCC1)N1CCO[C@H]2[C@H](OCc3ccncc3)CC[C@@H]21.O=C(O)C(F)(F)F,Percent Effect,"30 µM, 30.03 µM",-17.19%
CO[C@H]1CCN(c2ccc(C)nn2)[C@H]1Cc1cnn(C)c1,Percent Effect,"30 µM, 30.03 µM",12.56%
CC(=O)N1CCCCC12CCCN(Cc1ccco1)C2.O=C(O)C(F)(F)F (stereo not given),Percent Effect,"30.3 µM, […]",5.13%
CN1CCO[C@@H]2CN(C(=O)Cc3cccs3)CC[C@@H]2C1.O=C(O)C(F)(F)F,Percent Effect,"30.3 µM, […]",-41.5%
Cc1cc(F)c(S(=O)(=O)NCC(C)(C)N)cc1F.Cl,Percent Effect,"30 µM, 30.03 µM",-16.06%
CN(CC1COc2ccccc2O1)C(=O)c1ccc(-c2cn[nH]c2)nc1 (stereo not given),Percent Effect,"30 µM, 30.03 µM",34.02%
Cc1c[nH]nc1C1CCCN1Cc1ccncc1 (stereo not given),Percent Effect,"30.3 µM, […]",-23.61%
N[C@H]1CC[C@@H](n2cc(C(=O)N[C@H]3CCCc4ccccc43)nn2)CC1,Percent Effect,"30 µM, 30.03 µM",-48.79%
CSc1ccc(-c2nc(CN3CCC(CN)C3)c(C)o2)cc1 (stereo not given),Percent Effect,"30 µM, 30.03 µM",56.38%
COc1cccc(CN2CCCC2c2c(C)nn(C)c2C)c1 (stereo not given),Percent Effect,"30 µM, 30.03 µM",-36.92%
CCc1[nH]c2c(CNc3nccc(N)n3)cc(F)cc2c1C,Percent Effect,"30 µM, 30.03 µM",24.46%
O=C(CCCn1ccnc1)NC1CCCN(c2ccccc2Cl)C1 (stereo not given),Percent Effect,"30 µM, 30.03 µM",-36.7%
Cl.Cn1cc(CN(Cc2ccccc2)Cc2ccccn2)cn1,Percent Effect,"30.3 µM, […]",-17.42%
Cc1ccccc1OCC1CCCN(C(=O)CN(C)C2CCNCC2)C1 (stereo not given),Percent Effect,"30 µM, 30.03 µM",59.87%
Cc1ccc(N2CCC(c3[nH]ncc3Cc3ccccc3)CC2)nn1,Percent Effect,"30 µM, 30.03 µM",58.22%
CN1CCCC[C@@H]2[C@H]1[C@@H](c1ccccc1)CCN2C(=O)c1ccccn1,Percent Effect,"30.3 µM, […]",12.07%
O=c1c(CN2CCCCCC2)coc(O)c1CN1CCCCCC1,Percent Effect,"30 µM, 30.03 µM",14.22%
Cc1ccc(C)c(-n2cc(CN3CC[C@@H](O)C3)c(-c3ccccc3)n2)c1,Percent Effect,"30.3 µM, […]",100.3%
CC(C)NC(=O)c1csc(NC2CC2)n1,Percent Effect,"30 µM, 30.03 µM",-15.9%
COCc1nc(N(C)C)ncc1C(=O)NC(C)c1ccccc1 (stereo not given),Percent Effect,"30.3 µM, […]",-21.32%
CCN1CCCC(O)(c2nc(C)c(CCOc3ccccc3F)s2)CC1 (stereo not given),Percent Effect,"30.3 µM, […]",-7.056%
Cc1ccc(-n2cc(CN3CCOCC(CN(C)C)C3)cn2)cc1C (stereo not given),Percent Effect,"30.3 µM, […]",98.04%
Fc1cccc(N2CCCC3(CN(Cc4ccccn4)CCO3)C2)c1.O=C(O)C(F)(F)F.O=C(O)C(F)(F)F.O=C(O)C(F)(F)F (stereo not given),Percent Effect,"30.3 µM, […]",1.036%
COc1c(C2CCCN2C(=O)c2ccc(O)nc2)c(C)nn1C (stereo not given),Percent Effect,10 µM,-34.15%
COCCCN1CC2(CCN(C(=O)c3ncc(F)cc3F)CC2)CC1=O,Percent Effect,"30 µM, 30.03 µM",-16.91%
Cl.O=C(NCc1ccc(F)cc1)N1CCN(CC(O)C2CC2)CC1 (stereo not given),Percent Effect,"30.3 µM, […]",2.371%
Cc1nc[nH]c1CN1CCc2nc3scc(C)c3c(=O)n2CC1.Cl,Percent Effect,"30.3 µM, […]",-39.02%
Fc1cccc(Oc2nccnc2C2CCN(C3CCOCC3)CC2)c1,Percent Effect,"30.3 µM, […]",-17.84%
CCn1nc(C)c(CN(CCCOC)Cc2ccccn2)c1C.O=C(O)CC(O)(CC(=O)O)C(=O)O,Percent Effect,"30.3 µM, […]",-0.7195%
Cn1cc(CN2CCC3(CC2)NC(=O)CC3c2ccncc2)cn1.O=C(O)C(F)(F)F.O=C(O)C(F)(F)F (stereo not given),Percent Effect,"30 µM, 30.03 µM",47.38%
COc1ccc(S(=O)(=O)N2CCOC(Cn3ccnc3)C2)cc1.Cc1ccc(S(=O)(=O)O)cc1 (stereo not given),Percent Effect,"30.3 µM, […]",-20.84%
CCc1ncc(C(=O)NCCN(C)S(C)(=O)=O)cn1,Percent Effect,"30 µM, 30.03 µM",1.892%
CN(CCNC(=O)c1cnc(-c2ccncc2)nc1)S(C)(=O)=O,Percent Effect,"30 µM, 30.03 µM",61.08%
CN(CCNC(=O)c1cnc(-c2ccccc2)nc1)S(C)(=O)=O,Percent Effect,"30 µM, 30.03 µM",23.88%
CN(C)C(=O)NCc1cc(=O)n2c(n1)CN(Cc1ccoc1)CCC2.O=C(O)C(F)(F)F,Percent Effect,"30 µM, 30.03 µM",-46.36%
Cc1nc(CN(C)C2CCN(CCn3cc(C#N)cn3)C2)no1 (stereo not given),Percent Effect,"30.3 µM, […]",-2.287%
Cc1cccc(OCCC(=O)N(C)CCNS(C)(=O)=O)c1C,Percent Effect,"30 µM, 30.03 µM",57.14%
Cc1cccc(OCCC(=O)N(C)CCC#N)c1C,Percent Effect,"30 µM, 30.03 µM",43.96%
Cc1cccc(OCCC(=O)N(C)CC(C)C#N)c1C (stereo not given),Percent Effect,"30 µM, 30.03 µM",9.501%
COc1ccc(-n2cccn2)cc1S(=O)(=O)N1C[C@H](C2CC2)[C@@H](N)C1,Percent Effect,"30 µM, 30.03 µM",27.88%
Cc1ccc(-n2cccn2)cc1S(=O)(=O)N1C[C@@H]2CC[C@H](C1)N(C)C2,Percent Effect,"30 µM, 30.03 µM",75.01%
Cc1ccc(-n2cccn2)cc1S(=O)(=O)N1C[C@H](C2CC2)[C@@H](N)C1,Percent Effect,"30 µM, 30.03 µM",17.94%
COc1ccc(N2Cc3nc(=O)n(C(C)C)n3C2=O)cc1,Percent Effect,"30 µM, 30.03 µM",-34%
CCN1CC2(CC1=O)CN(Cc1ccncc1)CCN(C(=O)C(C)C)C2.O=C(O)C(F)(F)F.O=C(O)C(F)(F)F (stereo not given),Percent Effect,"30 µM, 30.03 µM",-22.83%
O=C(NCc1nnc2n1CCC2)N1CCC2(CCCCC2)CC1,Percent Effect,"30.3 µM, […]",-3.097%
O=C(NCCc1nnc2n1CCCCC2)N1CCC2(CCCC2)CC1,Percent Effect,"30.3 µM, […]",99.8%
O=C(NCCc1nnc2n1CCC2)N1CCC2(CCCCC2)C1,Percent Effect,"30.3 µM, […]",-13.71%
O=C(C1CCOCC1)N1CCc2ncc(CN3CCCC3)n2CC1.O=C(O)C(F)(F)F,Percent Effect,"30.3 µM, […]",-192.2%
CNC(=O)C(CC(C)C)NC(=O)c1cccc(-c2nc(C)cs2)c1 (stereo not given),Percent Effect,"30.3 µM, […]",71.45%
COc1cccc(-c2nc(C)c(C(=O)N[C@@H](CC(C)C)C(=O)O)s2)c1,Percent Effect,"30 µM, 30.03 µM",-38.77%
CNC(=O)C(CC(C)C)NC(=O)c1cccc(-c2n[nH]c(C)n2)c1 (stereo not given),Percent Effect,"30.3 µM, […]",-198.3%
NC(=O)NCC(=O)N1C[C@H]2CC[C@@H]1CN(Cc1cscn1)C2,Percent Effect,"30 µM, 30.03 µM",-50.24%
CN(C)[C@@H]1CCN(CC2CC2)[C@H]1Cc1cnn(C)c1.O=C(O)C(F)(F)F.O=C(O)C(F)(F)F,Percent Effect,"30.3 µM, […]",-399.8%
COc1ccc2[nH]cc(-c3ccnc(N4CCC(C)CC4)n3)c2c1,Percent Effect,"30.3 µM, […]",23.49%
O=c1[nH]c(-c2ccncc2)ncc1-c1ccnc(NC2CCCCC2)n1,Percent Effect,"30.3 µM, […]",-18.66%
COc1ccc2[nH]cc(-c3ccnc(NC4CCCC4)n3)c2c1,Percent Effect,"30.3 µM, […]",82.65%
COCCN1CCC2(CCC(=O)N2Cc2csc(C)n2)CC1.O=C(O)C(F)(F)F.O=C(O)C(F)(F)F,Percent Effect,"30.3 µM, […]",-13.8%
CC(=O)N1[C@@H](C(=O)NCC2CC2)C[C@@H]2CN(Cc3nccs3)C[C@@H]21.O=C(O)C(F)(F)F,Percent Effect,"30.3 µM, […]",-16.07%
COc1cc(C(=O)N(CCC#N)Cc2ccccn2)cc(OC)c1C,Percent Effect,"30 µM, 30.03 µM",4.832%
COc1cc(C(=O)N(CCC#N)Cc2ccccn2)ccc1C,Percent Effect,"30 µM, 30.03 µM",33.36%
Cc1ccc(C(=O)N(CCC#N)Cc2ccccn2)cc1C,Percent Effect,"30 µM, 30.03 µM",52.21%
Cc1cnn(C2CCCN(C(=O)c3ccc(-n4cccn4)nc3)C2)c1 (stereo not given),Percent Effect,"30.3 µM, […]",-2.436%
same,Percent Effect,"10 mM, 10 mM as filed; unlikely as a test dose",-29.12%
O=C(O)C(F)(F)F.O=C1CCCN1Cc1nnn2c1CN(c1cccnc1)CCC2,Percent Effect,"30.3 µM, […]",-14.81%
Cc1ccc(CN2Cc3c(C(=O)N4CCCC4)nn(C)c3C2)s1.O=C(O)C(F)(F)F,Percent Effect,"30 µM, 30.03 µM",-54.81%
CN(C)Cc1nnn2c1CN(Cc1cccnc1)CCC2.O=C(O)C(F)(F)F.O=C(O)C(F)(F)F.O=C(O)C(F)(F)F,Percent Effect,"30 µM, 30.03 µM",-10.93%
Cc1cc(C)n(-c2ccccc2NC(=O)NCCCN(C)S(C)(=O)=O)n1,Percent Effect,"30 µM, 30.03 µM",-25.36%
Cc1nn(-c2ccccc2)c2c1C(c1ccc(C(=O)O)cc1)CC(=O)N2 (stereo not given),Percent Effect,"30 µM, 30.03 µM",16.38%
Cc1nn(-c2ncnc3[nH]cnc23)c2c1C(CC(C)C)CC(=O)N2 (stereo not given),Percent Effect,"30 µM, 30.03 µM",53.52%
CC(C)CC1SCC(=O)Nc2c1cnn2C(C)C (stereo not given),Percent Effect,"30 µM, 30.03 µM",38.7%
Cc1ccc(-n2nc(C)c3c2NC(=O)CC3c2cnc(N)s2)cc1 (stereo not given),Percent Effect,"30.3 µM, […]",2.745%
Cc1nn(-c2ncnc3[nH]cnc23)c2c1C(C(C)C)CC(=O)N2 (stereo not given),Percent Effect,"30 µM, 30.03 µM",16.15%
Cc1nn(-c2ncnc3[nH]cnc23)c2c1C(C(C)(C)C)CC(=O)N2 (stereo not given),Percent Effect,"30 µM, 30.03 µM",101.7%
CC[C@@H](CO)Nc1cc(-c2cn[nH]c2)ncn1,Percent Effect,"30.3 µM, […]",-17.33%
